Laboratory results published in PubChem BioAssay AID1159580 (chemical genetic matrix, 2015).
Screen size: about 5,500 compounds; about 2,000 (36%) were called active. Not shown: some 18% with an inconclusive outcome. Cut-off read from the data, not from the text of the source: active = normalized growth mostly below about 0.91 (no sharp cut-off); inconclusive = no clear call, values can overlap the other calls; inactive = mostly above about 0.92. The list shows a part of the results.

Test: chemical genetic growth profiling, strain panel (AID 1159580);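 note: tested at 20 µM; growth read once vehicle control cultures reached saturation at 30 °C; 1 = growth at the plate median or of vehicle wells; lower values mean less growth of the strain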
Conditions: S. cerevisiae deletion strains, growth OD
[1] = locus YDL101C, strain DUN1, stronger effect = lower value
[2] = locus YHR030C, strain SLT2, stronger effect = lower value
[3] = locus YJL095W, strain BCK1, stronger effect = lower value
[4] = locus YOR061W, strain CKA2, stronger effect = lower value

Measured: normalized growth

O=c1cc(CSc2ccc(Cl)cc2)c2ccc(O)cc2o1
inactive: locus YAR019C, strain CDC15, stronger effect = lower value 0.937 | locus YBL105C, strain PKC1, stronger effect = lower value 0.963 | locus YBR135W, strain CKS1, stronger effect = lower value 0.944 | locus YBR136W, strain MEC1, stronger effect = lower value 0.949 | locus YBR160W, strain CDC28, stronger effect = lower value 0.96 | locus YDL017W, strain CDC7, stronger effect = lower value 0.964 | locus YDL028C, strain MPS1, stronger effect = lower value 0.956 | [1] 0.974 | locus YDL108W, strain KIN28, stronger effect = lower value 0.955 | locus YDL132W, strain cdc53, stronger effect = lower value 0.944 | locus YDL214C, strain PRR2, stronger effect = lower value 0.738 | locus YDR052C, strain DBF4, stronger effect = lower value 0.962 | locus YDR054C, strain cdc34, stronger effect = lower value 0.937 | locus YDR226W, strain ADK1, stronger effect = lower value 0.959 | locus YFL009W, strain cdc4, stronger effect = lower value 0.935 | locus YFL029C, strain CAK1, stronger effect = lower value 0.943 | locus YFR003C, strain YPI1, stronger effect = lower value 0.959 | locus YFR019W, strain FAB1, stronger effect = lower value 0.826 | locus YFR028C, strain CDC14, stronger effect = lower value 0.954 | locus YGR092W, strain DBF2, stronger effect = lower value 0.63 | locus YHR205W, strain SCH9, stronger effect = lower value 0.759 | locus YIL147C, strain SLN1, stronger effect = lower value 0.95 | locus YJL128C, strain PBS2, stronger effect = lower value 0.92 | locus YJL157C, strain FAR1, stronger effect = lower value 0.737 | locus YJR016C, strain ILV3, stronger effect = lower value 0.945 | locus YJR066W, strain TOR1 (second series), stronger effect = lower value 0.738 | locus YJR066W, strain TOR1, stronger effect = lower value 0.534 | locus YKL193C, strain SDS22, stronger effect = lower value 0.947 | locus YLR133W, strain CKI1, stronger effect = lower value 0.747 | locus YMR001C, strain CDC5, stronger effect = lower value 0.944 | locus YMR205C, strain PFK2 (second series), stronger effect = lower value 0.748 | locus YMR277W, strain FCP1, stronger effect = lower value 0.928 | locus YNL006W, strain LST8, stronger effect = lower value 0.958 | locus YNL020C, strain ARK1, stronger effect = lower value 0.719 | locus YNL161W, strain CBK1, stronger effect = lower value 0.947 | locus YNL207W, strain RIO2, stronger effect = lower value 0.946 | locus YNL222W, strain SSU72, stronger effect = lower value 0.944 | locus YNL307C, strain MCK1 (second series), stronger effect = lower value 0.686 | locus YOL078W, strain AVO1, stronger effect = lower value 0.939 | locus YOL136C, strain PFK27, stronger effect = lower value 0.748 | [4] 0.712 | locus YOR329C, strain SCD5, stronger effect = lower value 0.955 | locus YPL209C, strain IPL1, stronger effect = lower value 0.955 | locus YPR025C, strain CCL1, stronger effect = lower value 0.952 | locus YPR106W, strain ISR1, stronger effect = lower value 0.952 | locus YPR111W, strain DBF20, stronger effect = lower value 0.951 | strain NNK1, stronger effect = lower value 0.948 | strain TSCII, stronger effect = lower value 0.934
active: locus YDR477W, strain SNF1, stronger effect = lower value 0.674 | locus YER123W, strain YCK3, stronger effect = lower value 0.565 | locus YER133W, strain GLC7, stronger effect = lower value 0.572 | locus YGR040W, strain KSS1, stronger effect = lower value 0.631 | locus YGR052W, strain FMP48, stronger effect = lower value 0.436 | [2] 0.452 | locus YHR079C, strain IRE1, stronger effect = lower value 0.405 | locus YHR082C, strain KSP1, stronger effect = lower value 0.472 | [3] 0.432 | locus YKL048C, strain ELM1, stronger effect = lower value 0.656 | locus YKL067W, strain YNK1, stronger effect = lower value 0.732 | locus YKL101W, strain HSL1, stronger effect = lower value 0.682 | locus YKL203C, strain TOR2, stronger effect = lower value 0.66 | locus YLR113W, strain HOG1, stronger effect = lower value 0.265 | locus YLR403W, strain SFP1, stronger effect = lower value 0.639 | locus YML070W, strain DAK1, stronger effect = lower value 0.666 | locus YNL183C, strain NPR1, stronger effect = lower value 0.434 | locus YOR119C, strain RIO1, stronger effect = lower value 0.654 | locus YOR231W, strain MKK1, stronger effect = lower value 0.444 | locus YPL031C, strain PHO85, stronger effect = lower value 0.497 | locus YPL153C, strain RAD53, stronger effect = lower value 0.442 | locus YPL204W, strain HRR25, stronger effect = lower value 0.574 | locus YPL256C, strain CLN2, stronger effect = lower value 0.41

CC12CCC3C(CCC4(O)CC(O)CCC34/C=N/NC(N)=O)C1(O)CCC2C1=CC(=O)OC1 (stereo unspecified)
inactive: locus YBR021W, strain FUR4, stronger effect = lower value 1.05 | locus YBR229C, strain ROT2, stronger effect = lower value 1.02 | locus YCL029C, strain bik1, stronger effect = lower value 0.999 | locus YDL035C, strain GPR1, stronger effect = lower value 1.05 | locus YDL074C, strain BRE1, stronger effect = lower value 1.05 | [1] 1.01 | locus YDL185W, strain tfp1, stronger effect = lower value 0.998 | locus YDL192W, strain arf1, stronger effect = lower value 1.01 | locus YDR101C, strain arx1, stronger effect = lower value 1.01 | locus YDR162C, strain NBP2, stronger effect = lower value 1.02 | locus YDR318W, strain mcm21, stronger effect = lower value 0.985 | locus YDR388W, stronger effect = lower value 0.985 | locus YDR502C, strain sam2, stronger effect = lower value 0.974 | locus YER110C, stronger effect = lower value 0.963 | locus YER155C, strain BEM2, stronger effect = lower value 1 | locus YER167W, strain BCK2, stronger effect = lower value 1.02 | locus YGL078C, strain dbp3, stronger effect = lower value 0.983 | locus YGL086W, strain mad1, stronger effect = lower value 0.991 | locus YGL248W, strain PDE1, stronger effect = lower value 1 | locus YGR078C, strain PAC10, stronger effect = lower value 0.991 | locus YGR135W, strain pre9, stronger effect = lower value 0.957 | locus YGR252W, strain gcn5, stronger effect = lower value 0.98 | [2] 1.01 | locus YHR079C, strain IRE1 (second series), stronger effect = lower value 0.988 | locus YHR094C, strain hxt1, stronger effect = lower value 0.979 | locus YHR129C, strain ARP1, stronger effect = lower value 1.01 | locus YHR200W, strain rpn10, stronger effect = lower value 0.994 | locus YIL066C, strain RNR3, stronger effect = lower value 1.04 | locus YIL073C, strain SPO22, stronger effect = lower value 1.01 | locus YIL125W, strain kgd1, stronger effect = lower value 0.992 | locus YIR030C, strain dcg1, stronger effect = lower value 0.994 | [3] 1 | locus YJL134W, strain LCB3, stronger effect = lower value 1.01 | locus YJL168C, strain set2, stronger effect = lower value 0.991 | locus YJL187C, strain SWE1 (second series), stronger effect = lower value 0.999 | locus YKL009W, strain mrt4, stronger effect = lower value 1.03 | locus YKL068W, stronger effect = lower value 0.987 | locus YKL085W, strain MDH1 (second series), stronger effect = lower value 0.994 | locus YKL085W, strain MDH1, stronger effect = lower value 0.994 | locus YKR001C, strain vps1, stronger effect = lower value 0.996 | locus YLR039C, strain RIC1, stronger effect = lower value 1.06 | locus YLR058C, strain SHM2, stronger effect = lower value 1.02 | locus YLR102C, strain apc9, stronger effect = lower value 0.985 | locus YLR262C, strain YPT6, stronger effect = lower value 1.05 | locus YLR268W, strain sec22, stronger effect = lower value 1.02 | locus YLR371W, strain rom2, stronger effect = lower value 0.994 | locus YLR418C, strain cdc73, stronger effect = lower value 0.975 | locus YML016C, strain PPZ1, stronger effect = lower value 1.02 | locus YML032C, strain rad52, stronger effect = lower value 1 | locus YML124C, strain tub3, stronger effect = lower value 0.986 | locus YMR078C, strain ctf18, stronger effect = lower value 0.981 | locus YMR223W, strain ubp8, stronger effect = lower value 0.975 | locus YMR307W, strain GAS1, stronger effect = lower value 1.08 | locus YNL067W, strain RPL9B, stronger effect = lower value 0.986 | locus YNL153C, strain GIM3, stronger effect = lower value 0.991 | locus YNL233W, strain BNI4, stronger effect = lower value 0.987 | locus YNL250W, strain rad50, stronger effect = lower value 0.985 | locus YNL271C, strain bni1, stronger effect = lower value 0.994 | locus YNL298W, strain CLA4, stronger effect = lower value 0.983 | locus YNL307C, strain MCK1, stronger effect = lower value 0.986 | locus YNR052C, strain pop2, stronger effect = lower value 0.98 | locus YOL012C, strain htz1 1.29 | locus YOL147C, strain pex11, stronger effect = lower value 0.986 | [4] 1.04 | locus YOR069W, strain VPS5, stronger effect = lower value 1 | locus YOR136W, strain idh2, stronger effect = lower value 0.98 | locus YOR144C, strain elg1, stronger effect = lower value 0.989 | locus YOR184W, strain ser1, stronger effect = lower value 1.03 | locus YOR316C, strain cot1, stronger effect = lower value 0.987 | locus YPL241C, strain CIN2, stronger effect = lower value 1.01 | locus YPR119W, strain clb2, stronger effect = lower value 0.983 | locus YPR141C, strain kar3, stronger effect = lower value 0.994 | locus YPR163C, strain tif3, stronger effect = lower value 0.989 | locus YPR167C, strain met16, stronger effect = lower value 0.978 | strain wtn01, stronger effect = lower value 1.01
